Sequences and labels used below:
B1: 7301359_7301479_2013_3pUTR_ENSMUSG00000024764_ENSMUST00000025675|mouse|control|control (ssRNA)
RNA: GGGAGUUCUACAGUCCGACGAUCGACACCCAUGACAGGAAAGCAGUGGUACGCCACUGAAAGGCAUCCCAGGGGUGCCAAGACAGUGGCACGAGUGCCUCAUUGAGGCGGUGAGGGGUGGGGCUCGGGAGAACAGGCAAAGGGCAACAGAGGAUUGAGCAUCA
B2: chr12:39756943:39756944:-_ENSG00000139116_ENST00000544797|hu_mus|hu_hu_hu_mus_False|8_28 (ssRNA)
RNA: GGGAGUUCUACAGUCCGACGAUCGGUUUGGCUGUUACCCCCAAGGGAAUCCUGCAAGAGUCUUGUCAGCUUAGAGUCUCUGUAAGGGACAUGGGUGGCUCUCUUGCUCUUGUCUCCCAAGGCGCUGAUUACAUUGCCAAGAGCCAACAGAGGAUUGAGCAUCA
B3: chr1:46159212:46159213:+_ENSG00000159596_ENST00000372025|hu_mus|hu_hu_hu_mus_True|58_58 (ssRNA)
RNA: GGGAGUUCUACAGUCCGACGAUCUCUGAUCCCUCCCAAGAAAGCUAGGAAACCGGCUCCAUAAGCCAUCUGAGUGAAAGCUAAUAUGGGGAUAUAAGACUUUGUUAUUACCAUGAGAAGUGGGGGAGCAGUAAAGGGGAUUAACAACAGAGGAUUGAGCAUCA
B4: chr11:69466387:69466388:+_ENSG00000110092_ENST00000227507|hu_hu|FALSE|FALSE (ssRNA)
RNA: GGGAGUUCUACAGUCCGACGAUCACACGUAAAGGAUGGAACCUAAUCCUCUCCCGAGACGCCUCCUUUGUGUUAAUGCCUAUUCUUACAACAGAGAAACAAGUACAUUAAUAUAAAAACGAGUUGAUUAUUGGGGUAUAAAAUCAACAGAGGAUUGAGCAUCA
B5: chr13:48835921:48835922:+_ENSG00000136156_ENST00000378565|hu_hu|FALSE|FALSE (ssRNA)
RNA: GGGAGUUCUACAGUCCGACGAUCGAUAUGGGUUAUACAAAUUAGUAACACAAGUUAUUUCUUAAAUUCCAAACAUUUUCUAAAAUAUUAUUACAGCAGAUGCCUAGGAUAUUAAAACAUAAAGGUGGAAAUCAUUCUCUAAAUCAACAGAGGAUUGAGCAUCA
B6: chr5:128440902:128440903:+_ENSG00000066583_ENST00000173527|hu_mus|hu_hu_hu_mus_True|1_58 (ssRNA)
RNA: GGGAGUUCUACAGUCCGACGAUCUUGAACGGUGCUGCCAAGUCCUUUGGGGUAUUGUUCCGUUAUGAUAACUGGAAUUCCUAAAAUCCGAGCUCCUUGCAACAGUCUCUGUCCCACACUAAUGAUGUCCCCAAAGUACUUGAUCAACAGAGGAUUGAGCAUCA
B7: chr1:109605286:109605287:-_ENSG00000197780_ENST00000461096|hu_mus|hu_hu_hu_mus_True|78_98 (ssRNA)
RNA: GGGAGUUCUACAGUCCGACGAUCAAGUUUCAGAGUAUUCAGUGAUCACCUCUUUAACAAUUGUAAUCCUUAUUAUAAGCUAAGCAGAAUAAUAAUUUAAUACCGUAAGUGAACUACACACAAAGCCUGAACCGCGAAAAUGGUCAACAGAGGAUUGAGCAUCA
B8: chr11:69466387:69466388:+_ENSG00000110092_ENST00000227507|hu_hu|motif|central (ssRNA)
RNA: B4 RNA with U80G, A81G
B9: chr2:27445747:27445748:+_ENSG00000084774_ENST00000264705|hu_hu|FALSE|FALSE (ssRNA)
RNA: GGGAGUUCUACAGUCCGACGAUCGGAGGCAGGGUCACCAGGCCCAUUACUUAAGAAGAGACCCUCAUACUCUUGGCUGUCUAGUGCAUGGUCCCAGGGUACCACAGUGACCUCAGCCCCACGCUGGCAGAGGCAUCGGAUCUGCAACAGAGGAUUGAGCAUCA
B10: chr9:95013113:95013114:-_ENSG00000196305_ENST00000443024|hu_hu|hu_hu_hu_mus_False|68_88 (ssRNA)
RNA: GGGAGUUCUACAGUCCGACGAUCCUCAGUCAGAAAGGGCGUGUAAGGAGCCAUAAGUCUGCACAGAGAAAGCAGAACACUGAACAGUGUCUCCAGAGCCAUGACACAGUCUUCCACCCCACUCUCACCCUUUAACCUCCUCCUCAACAGAGGAUUGAGCAUCA
B11: 142899929_142900494_654_CDS_ENSMUSG00000031004_ENSMUST00000033310|mouse|control|control (ssRNA)
RNA: GGGAGUUCUACAGUCCGACGAUCAAGGCCCUUGGCAUACACAAAAGAUCUUCUUGAAGCAGUCAUUUUUGAAGCUUUGGUAUCUUGACCUUCCCCAUCAGGGUCAGCACAGAAGCUAUCUCUUGAGGCUCGCCUUGAUGGUUCCAACAGAGGAUUGAGCAUCA
B12: chr15:57879074:57879075:-_ENSMUSG00000022361_ENSMUST00000070143|mus_hu|motif|central (ssRNA)
RNA: GGGAGUUCUACAGUCCGACGAUCCAGCUGUCUGAGUGAGGAAAUCAGCUACAUUGCAGCAUUUUGGAAUUACUAAUAAAGCGGUAGUUAAAAAAUAAAAAGUUUAUAAAAAUGAAAGCAGCAUGCAUAUUCAAGGCUUUUUCACAACAGAGGAUUGAGCAUCA
B13: chr15:57879074:57879075:-_ENSMUSG00000022361_ENSMUST00000070143|mus_hu|FALSE|FALSE (ssRNA)
RNA: B12 RNA with G82U, G83A
B14: chr6:136509389:136509390:+_ENSMUSG00000030213_ENSMUST00000032335|mus_hu|FALSE|FALSE (ssRNA)
RNA: GGGAGUUCUACAGUCCGACGAUCAAUAUUAUUAUCAGCUUUAUUUUUCUCAUCCAAUGAGUCUUUACUCUGAAUUUGCUCUAAUUUUUCAUCAGCUCCAUUUUUUUCAAGAAAAUCAUCAUCUUUAUUGCUACUUGGUUCUAUCAACAGAGGAUUGAGCAUCA
B15: chr12:111890518:111890519:-_ENSG00000204842_ENST00000389154|hu_hu|FALSE|FALSE (ssRNA)
RNA: GGGAGUUCUACAGUCCGACGAUCUUGGAUGUUACAAGAAAUCAACAUAUAUAUUUUAAAAACAAAAUAAAUGAAAUUCUAGUUUUCUGUGCUUCCAGUUGGUAGAAGCAGUAGAAGGGAGGAGGGAAUUUGGCCUUUCGGUUCCAACAGAGGAUUGAGCAUCA
B16: chr12:98991669:98991670:+_ENSG00000075415_ENST00000552981|hu_mus|motif|central (ssRNA)
RNA: GGGAGUUCUACAGUCCGACGAUCGAAUCCAUUAAAUAUGCCUUUGUACUUCUGAGGGUCCACCUGCAUGCGGCACUUUACGGAGUCCAGGGGAACAACAGCAGUGUGUGUCAGCCCACAACUUAAGACCCCACCAAAGCCACACAACAGAGGAUUGAGCAUCA
B17: chr4:115894766:115894767:+_ENSMUSG00000028698_ENSMUST00000030464|mus_hu|mus_mus_mus_hu_True|1_98 (ssRNA)
RNA: GGGAGUUCUACAGUCCGACGAUCUUCCACACGGAAAGUACUUGGGGGUUUUCCAACGGCCAGUACCAGUCCGGCCAAACUACCCGAACAGGGUCCUCCCCCUCUCUCCUACAGAACACAACAAAAUGCCCCCGAACCCCGAACCAACAGAGGAUUGAGCAUCA
B18: chr2:69705335:69705336:+_ENSMUSG00000068882_ENSMUST00000090852|mus_mus|FALSE|FALSE (ssRNA)
RNA: GGGAGUUCUACAGUCCGACGAUCUUGGCCUUUAUCGUCUAGCCAUUCUUUUAUAUCAUCAAGGGUGGCGUCAGUUGGGAAACCUUUAAUAUAAACAGAUCUGUUUUUUACAUCAUUCUUAUACUCAUCCGUCACUUCAGGGAGCAACAGAGGAUUGAGCAUCA
B19: chr8:122087627:122087628:-_ENSMUSG00000034189_ENSMUST00000036049|mus_mus|motif|central (ssRNA)
RNA: GGGAGUUCUACAGUCCGACGAUCGCAUUAAAGGCGUGAGCCCCCACGCCCAGCCUGAGGAACAUCUUGAAAGCCAAUACGGUAAUCAGUCACCUGUAAAAGGAAAACAGGUGACUUCUCAAAAAAAAAAAAAAAAGAAAGAAACAACAGAGGAUUGAGCAUCA
B20: chr8:122087627:122087628:-_ENSMUSG00000034189_ENSMUST00000036049|mus_mus|FALSE|FALSE (ssRNA)
RNA: B19 RNA with G80U, G81A
B21: chr12:48362563:48362564:+_ENSG00000134291_ENST00000256686|hu_hu|hu_hu_hu_mus_False|98_108 (ssRNA)
RNA: GGGAGUUCUACAGUCCGACGAUCUCCGAAGGGUGAAUCAAGCCCCACUUGCGGGGGAAACUGUAAUCACUUUGUAUGGGGAAGGAAAAGAAACGCCAAAAACUUUCCAAAAAGCGGGGGUGGGGUGAGGCGGGAGGGGGAGGUCAACAGAGGAUUGAGCAUCA
B22: chr8:124405102:124405103:-_ENSMUSG00000040010_ENSMUST00000045557|mus_mus|motif|central (ssRNA)
RNA: GGGAGUUCUACAGUCCGACGAUCCCCAAAAAAACAAAAAGCCUCACAAAACAGCAGACCUCUGUACCCCCCCCCCAGUCGGAUGUAACAGGCUAGCCAUUAAUACAAUAGUAAAAGACAUUAUAACCACAGCACUAUCUCAGGCAACAGAGGAUUGAGCAUCA
B23: chr1:23884524:23884525:-_ENSG00000117318_ENST00000374561|perfect_dup|FALSE|FALSE (ssRNA)
RNA: GGGAGUUCUACAGUCCGACGAUCUUUAAUAUACAUCGCAUUGUUACAGAAAGUCACCUUCCUGUAAAAAAGGUACAAAACCUAUAUACUCUAUUAUAGAGUUCAUAAAUCAGGGCAACAGAACCUUUCUCCAAGGAGACCAGACAACAGAGGAUUGAGCAUCA
B24: chr13:41369856:41369857:+_ENSMUSG00000091264_ENSMUST00000165561|mus_hu|FALSE|FALSE (ssRNA)
RNA: GGGAGUUCUACAGUCCGACGAUCGCACUUCAUUCUUGUACAAAGCAGGUAACACUAAACAGGAAGGUUGUUUAAUUCACAUCUCUUCUCCCUGGUAAACACUCAGCCCAGAGUUCAGUUGAGACAAACACGGAAACCUGGCAACAACAGAGGAUUGAGCAUCA

Changes are numbered by the printed parent chain. Over roughly 24,000 sequences, “enrichment r” has its median near 0.99; the highest 2% begin near 3.7. This excerpt belongs to a sample that is enriched for the highest values.

In the experiment the target is T1, UNK ZnF1-3 (human, UniProt Q9C0B0 31-174).
T1 sequence: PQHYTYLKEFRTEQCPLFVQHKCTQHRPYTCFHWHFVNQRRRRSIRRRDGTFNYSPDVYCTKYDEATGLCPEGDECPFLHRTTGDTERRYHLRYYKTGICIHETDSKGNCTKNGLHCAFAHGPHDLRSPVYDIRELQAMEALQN
Nature of the experiment: nsRBNS (natural sequence RNA bind-n-seq); RBNS binding buffer (assumed for nsRBNS): 25 mM Tris pH 7.5, 150 mM KCl, 3 mM MgCl2, 0.01% Triton X-100, 500 ug/ml BSA, 20 U/ml SUPERase-In, 4 C; UNK is unkempt and MSI1 is Musashi-1; names of the RNAs are library labels; protein concentration not given here; high values mean tight binding.
Molecule B1 had a binding signal of 1.24 enrichment R. As to B2, the binding signal turned out to be 0.697 enrichment R. B3 registered a binding signal of 1.4 enrichment R. Under B4 stands 5 enrichment R. Take B5: the binding signal is 1.52 enrichment R. To B6 belongs 0.681 enrichment R; to B7, 0.993 enrichment R; to B8, 4.6 enrichment R.

B9: the binding signal was determined as 1.01 enrichment R. Under B10 stands 1.57 enrichment R; under B11, 0.52 enrichment R.

For B12, the binding signal was found to be 6.18 enrichment R. To B13 belongs 7.31 enrichment R; to B14, 0.334 enrichment R; to B15, 1.07 enrichment R. To B16 belongs 1.12 enrichment R; to B17, 1.29 enrichment R; to B18, 1.08 enrichment R. To B19 belongs 4.56 enrichment R; to B20, 5.88 enrichment R; to B21, 1.98 enrichment R. B22 had a binding signal of 2.38 enrichment R. To B23 belongs 0.848 enrichment R; to B24, 1.42 enrichment R.

Source of the values: PMC12136788.
